Each structure is given as a SMILES string. A number with no mark means an inactive call. Results filed as inconclusive are left out. Calls of active or inactive are those of the source. The call rests on the fitted dose curve; in most records, active means well fitted curve in the direction sought with a large enough effect; inconclusive means small, poorly fitted or top-dose-only effect, or another doubt; inactive means no such curve, though single readings can be large; an effect the other way counts as inactive or inconclusive.

In test [1] the test system is Zika virus NS2B-NS3 protease (linked construct). Description: Primary screen NINDS Rhodamine qHTS for Zika virus inhibitors (AID 1347160). Further: on the % scale 0 is the no-effect control and ±100 the full control effect; nearly all actives have a fitted effect of over 55% in size. The note with it: outcome: dose series up to 57.1 µM unless noted. In short, it runs like this:
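Purified NS2B-NS3 protease with the NS2B hydrophilic domain joined by a flexible linker (25 nM) in 10 mM Tris-HCl pH 8.0, 0.01% Tween 20, preincubated 15 min at RT with compound; Rhodamine110 peptide substrate 1.5 µM; fluorescence change over 15 min; 4-parameter Hill fit.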
Background: Quantitative high-throughput screening tests each substance at several concentrations.

The nature of test [2]: qHTS to identify inhibitors of the type 1 interferon - major histocompatibility complex class I in skeletal muscle: primary screen against the NCATS Pharmaceutical Collection (AID 1347407).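 Further: luminescence of HiBiT knocked into endogenous HLA-B as interferon-induced MHC class I level; on the % scale 0 is the no-effect control and ±100 the full control effect.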 Summed up: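 Compounds […] were added to CRISPR-engineered HLA-B-HiBiT C25cl48 human myoblasts with 4.0 ng/ml IFN-beta. After 24 hrs at 37 C, cells were lysed and HiBiT luminescence measured.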

Test [3] deals with Protein phosphatase 1D (Homo sapiens) (UniProt O15297). Description: RapidFire Mass Spectrometry qHTS Assay for Modulators of WT P53-Induced Phosphatase 1 (WIP1) (AID 1347424).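 Further: amount of dephosphorylated VEPPL-S-QETFS peptide product formed by WIP1.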 Further: potency means the concentration at half of the fitted maximal effect.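 On activity change, negative = inhibition: series mostly up to about 63 µM; plate controls were DMSO wells for no effect and GSK830371 inhibitor control at 10 µM for full effect.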 In short, it runs like this: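 10 nM WIP1 preincubated with compounds 1 hr at room temperature in pH 7.5 Tris buffer with 30 mM MgCl2, 1 mM TCEP; 2 uM VEPPL-pS-QETFS phosphopeptide for 5 min, formic acid quench; dephosphorylated product quantified by RapidFire MS against labelled standard.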
Protein phosphatase 1D (Homo sapiens), sequence (O15297 whole entry, looked up): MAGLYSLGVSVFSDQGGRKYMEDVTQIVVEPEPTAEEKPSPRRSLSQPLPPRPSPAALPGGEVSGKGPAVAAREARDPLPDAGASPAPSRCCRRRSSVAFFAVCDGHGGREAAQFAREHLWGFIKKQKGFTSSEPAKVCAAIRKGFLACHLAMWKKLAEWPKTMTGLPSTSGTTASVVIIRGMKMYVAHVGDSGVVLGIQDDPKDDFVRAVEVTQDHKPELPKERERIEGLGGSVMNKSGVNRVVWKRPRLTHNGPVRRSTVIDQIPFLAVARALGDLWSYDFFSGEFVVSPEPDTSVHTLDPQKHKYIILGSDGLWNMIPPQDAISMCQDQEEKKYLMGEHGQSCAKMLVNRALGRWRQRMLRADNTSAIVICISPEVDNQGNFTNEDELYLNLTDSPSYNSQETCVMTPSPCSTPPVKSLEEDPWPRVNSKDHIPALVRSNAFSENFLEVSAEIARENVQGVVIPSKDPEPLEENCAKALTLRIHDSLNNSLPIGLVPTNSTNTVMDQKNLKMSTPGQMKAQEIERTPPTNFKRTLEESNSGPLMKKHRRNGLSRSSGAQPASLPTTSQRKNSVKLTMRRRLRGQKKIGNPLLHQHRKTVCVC

Test [4] has the same target. Description: Rhodamine-PBP qHTS Assay for Modulators of WT P53-Induced Phosphatase 1 (WIP1) (AID 1347425). Further: % of control where 0% means no effect. In short, it runs like this: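 WIP1 (5 nM final) was preincubated with compound for 1 hour at room temperature. It then dephosphorylated 10 uM VEPPL-pS-QETFS peptide in Tris-HCl pH 7.5 with 30 mM MgCl2. Released Pi was detected by 10 uM Rh-PBP fluorescence (ex 525/em 598 nm) read at 1-min intervals for 11 min, as delta f1 - f0.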

The nature of test [5]: Primary qHTS for inhibitors of La Crosse Virus (LACV) - induced cell death in SH-SY5Y cells (AID 1508616).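 Further: top concentration of the series differs between compounds; 0% = infected DMSO wells and 100% = uninfected DMSO wells; higher means more rescue of cells from virus-induced death.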 In short, it runs like this:
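Readout was luminescence from ATPLite 1step added after a 6-day LACV infection (0.01 MOI) of SH-SY5Y cells that had received pin-transferred compound 24 hr after seeding.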

In test [6] the target is Calcium and integrin-binding protein 1 (Homo sapiens) (UniProt Q99828). Nature of the test: Primary qHTS for Identification of Calcium Integrin Binding Protein 1 (CIB1) Competitor (AID 1508620). Further: top concentration of the series differs between compounds; on the % scale 0 is the no-effect control and ±100 the full control effect. In short, it runs like this: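 Fluorescence polarization competition: GST-tagged CIB1 (1 uM final) preincubated with compound 15 min at room temperature, then FITC-labelled alphaIIb peptide (100 nM final) added. After 15 min at room temperature, polarization read at Ex 480/Em 540.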
Calcium and integrin-binding protein 1 (Homo sapiens), sequence (Q99828 whole entry, looked up): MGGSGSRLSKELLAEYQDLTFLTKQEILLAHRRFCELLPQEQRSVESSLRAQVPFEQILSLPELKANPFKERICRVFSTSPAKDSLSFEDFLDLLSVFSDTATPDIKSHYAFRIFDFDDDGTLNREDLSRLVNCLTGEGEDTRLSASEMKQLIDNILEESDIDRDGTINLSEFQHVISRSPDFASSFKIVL

Test [7] addresses Lysine-specific demethylase 5B (Homo sapiens) (UniProt Q9UGL1). Nature of the test: Optimization screen for KDM5B Histone Demethylases FDH coupled qHTS against the LOPAC library (AID 1347166). Further: 0% is about no effect. Summed up: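 KDM5BDeltaAP (200nM final) preincubated 10 min with compound, then 12.5uM H3K4Me3, 25uM a-ketoglutarate, ascorbate, Fe(II), NAD+ and FDH added; 50mM HEPES pH 7.5, 0.01% Tween-20. NADH fluorescence (340/450 nm) change over 30 min, room temperature.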

Test [8] is described as follows: qHTS for inhibitors of adenylyl cyclases using a fission yeast platform: a pilot screen against the NCATS LOPAC library (AID 1347410).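 Further: plate controls were DMSO vehicle for no effect and DPI positive control for full effect.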 Summed up:
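GFP from fbp1-GFP reporter, read by Acumen laser cytometry, indicates AC inhibition in fission yeast expressing AC9, GNAS and PDE4D2. Cells grown 18 h in the dark at 30C with compounds, final up to 57 uM.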

Test [9] deals with Single-stranded DNA cytosine deaminase (Homo sapiens) (UniProt Q9GZX7). Nature of the test: Validation qHTS assay for inhibitors of Activation Induced Cytidine Deaminase (AID): AID signal (AID 1347429). Further: on the % scale 0 is the no-effect control and ±100 the full control effect. Summed up: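 In this coupled qHTS, AID deaminates a FRET-labelled ssDNA substrate in the presence of UDG over 4 hr at room temperature. Compounds span up to 114 uM final.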
Single-stranded DNA cytosine deaminase (Homo sapiens), sequence (Q9GZX7 whole entry, looked up): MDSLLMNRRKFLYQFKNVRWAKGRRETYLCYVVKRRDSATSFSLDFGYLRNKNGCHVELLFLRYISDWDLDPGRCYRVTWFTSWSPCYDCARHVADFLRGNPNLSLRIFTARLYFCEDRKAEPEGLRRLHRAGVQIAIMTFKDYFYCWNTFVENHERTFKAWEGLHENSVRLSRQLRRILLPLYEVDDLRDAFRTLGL
Test [10] concerns the target Calcium and integrin-binding protein 1 (Homo sapiens) (UniProt Q99828). Nature of the test: Validation qHTS for Identification of Calcium Integrin Binding protein 1 (CIB1) Competitor (AID 1508618). Further: on the % scale 0 is the no-effect control and ±100 the full control effect. In short, it runs like this:
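Fluorescence polarization with 1 uM CIB1-GST and 100 nM FITC-alphaIIb peptide in HEPES pH 7.4, NaCl, 5 mM CaCl2, Tween20. Compounds at up to 114 uM final, preincubated with protein 15 min; read after 15 min more at RT.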

Test [11] in a line: Confirmatory screen NINDS Rhodamine qHTS for Zika virus inhibitors (AID 1347161). Further: potency means the concentration at half of the fitted maximal effect; nearly all actives have a fitted effect of over 60% in size. Summed up: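 Enzyme (25 nM, linked NS2B-NS3) was preincubated 15 min with compound in 10 mM Tris-HCl pH 8.0, 0.01% Tween 20. Rhodamine110 substrate (1.5 microM) was then added and fluorescence read at start and after 15 min.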
Test [12] deals with Zika virus NS2B-NS3 protease (linked). Description: 384 well plate NINDS AMC confirmatory qHTS for Zika virus inhibitors (AID 1347163). Further: nearly all actives have a fitted effect of over 50% in size. Further: potency means the concentration at half of the fitted maximal effect.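 On activity change, negative = inhibition: linked protease at 5 30 or 60 nM final depending on run; fluorescence of AMC released from Ac-VKTGKR-AMC peptide cleaved by the protease; top concentration of the series differs between compounds; 0% = no-inhibitor control and -100% = no-enzyme control.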 Summed up:
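Linked protease 5/30/60 nM final; cpds up to 1 mM final, ~15 min preinc. Substrate Ac-VKTGKR-AMC 30 microM final. RT, dark, 25 min; FI ex 355/em 460; normalized to no-enzyme/no-inhibitor ctrls.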

Test [13] deals with Zika virus NS2B-NS3 protease (linked construct). Description: 384 well plate NINDS Rhodamine confirmatory qHTS for Zika virus inhibitors (AID 1347164). Further: potency means the concentration at half of the fitted maximal effect; nearly all actives have a fitted effect of over 65% in size. The following applies: rhodamine-110 peptide substrate fluorescence. Summed up: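 Fluorescence at 485/538 nm was measured 25 minutes after adding 10 microM Ac-LKRR-Rd substrate, in the dark at room temperature. The protease (5, 30 or 60 nM final) had been preincubated ~15 minutes with compound; aprotinin as control.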

Test [14] can be described thus: Vero cells viability qHTS for Zika virus inhibitors (AID 1347167). Further: on the % scale 0 is the no-effect control and ±100 the full control effect. In short, it runs like this:
(§1)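 Cells seeded at 2.5 x 10^5 cells/mL in DMEM with 4% FBS and attached overnight at 37 degrees C, then exposed to compound for 24 to 48 hours. Viability read as ATP content by CellTiter Glo luminescence.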

A short description of test [15]: HepG2 cells viability qHTS for Zika virus inhibitors (AID 1347168). Further: on the % scale 0 is the no-effect control and ±100 the full control effect. In short, it runs like this:
as §1

A short description of test [16]: qHTS to identify inhibitors of the type 1 interferon - major histocompatibility complex class I in skeletal muscle: primary screen against the NCATS Mechanism Interrogation Plate v5.0 (MIPE) Libary (AID 1347411).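 Further: plate controls were vehicle for no effect and reference inhibitor for full effect; nearly all actives have a fitted effect of over 65% in size.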 In short, it runs like this: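 Cells were genome-edited human myoblasts carrying a HiBit tag on endogenous HLA-B. They were treated with IFN-beta (4.0 ng/ml) and titrated compounds (top 46 uM) for 24 hrs before lytic HiBiT detection.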

In test [17] the target is Calcium and integrin-binding protein 1 (Homo sapiens) (UniProt Q99828). Description: Confirmatory qHTS for Identification of Calcium Integrin Binding Protein 1 (CIB1) Competitor (AID 1508617). Further: on the % scale 0 is the no-effect control and ±100 the full control effect; nearly all actives have a fitted effect of over 65% in size. In short, it runs like this: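 FP competition: CIB1-GST (1 uM final) in 5 mM HEPES pH 7.4, 125 mM NaCl, 5 mM CaCl2, 0.01% Tween20 preincubated 15 min RT with compounds (up to 114 uM), then FITC-alphaIIb peptide (100 nM), 15 min RT; Ex 480/Em 540.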

Test [18] in a line: Tertiary RLuc qRT-PCR qHTS assay for Zika virus inhibitors (AID 1347169). Further: nearly all actives have a fitted effect of over 55% in size. Further: potency means the concentration at half of the fitted maximal effect. Summed up: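 Orthogonal cell-based readout: luminescence measured 1-1.5 hrs after adding live-cell Renilla substrate to Vero cells that had been infected with ZIKV-RLuc (MOI 1-2) post-compound, incubated 48-72 hrs at 37 degrees C.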
Test [19] can be described thus: Counterscreen qHTS for small molecule stabilizers of the endoplasmic reticulum resident proteome: GLuc-NoTag assay (AID 1508627).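 Further: SH-SY5Y cells given compound then 100 nM thapsigargin to empty ER calcium; series mostly up to about 76 µM; 0% = thapsigargin alone and -100% = DMSO vehicle control.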 Summed up: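 SH-SY5Y cells stably expressing constitutively secreted GLuc without SERCaMP tag, exposed to compound for 19 hr, then to 100 nM thapsigargin for 4 hr at 37C. Medium luciferase was read by coelenterazine luminescence without lysis.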
(The purpose of a counterscreen is to sort out artefacts and off-target activity.)

Lysine-specific demethylase 5B (Homo sapiens), sequence (Q9UGL1 whole entry, looked up): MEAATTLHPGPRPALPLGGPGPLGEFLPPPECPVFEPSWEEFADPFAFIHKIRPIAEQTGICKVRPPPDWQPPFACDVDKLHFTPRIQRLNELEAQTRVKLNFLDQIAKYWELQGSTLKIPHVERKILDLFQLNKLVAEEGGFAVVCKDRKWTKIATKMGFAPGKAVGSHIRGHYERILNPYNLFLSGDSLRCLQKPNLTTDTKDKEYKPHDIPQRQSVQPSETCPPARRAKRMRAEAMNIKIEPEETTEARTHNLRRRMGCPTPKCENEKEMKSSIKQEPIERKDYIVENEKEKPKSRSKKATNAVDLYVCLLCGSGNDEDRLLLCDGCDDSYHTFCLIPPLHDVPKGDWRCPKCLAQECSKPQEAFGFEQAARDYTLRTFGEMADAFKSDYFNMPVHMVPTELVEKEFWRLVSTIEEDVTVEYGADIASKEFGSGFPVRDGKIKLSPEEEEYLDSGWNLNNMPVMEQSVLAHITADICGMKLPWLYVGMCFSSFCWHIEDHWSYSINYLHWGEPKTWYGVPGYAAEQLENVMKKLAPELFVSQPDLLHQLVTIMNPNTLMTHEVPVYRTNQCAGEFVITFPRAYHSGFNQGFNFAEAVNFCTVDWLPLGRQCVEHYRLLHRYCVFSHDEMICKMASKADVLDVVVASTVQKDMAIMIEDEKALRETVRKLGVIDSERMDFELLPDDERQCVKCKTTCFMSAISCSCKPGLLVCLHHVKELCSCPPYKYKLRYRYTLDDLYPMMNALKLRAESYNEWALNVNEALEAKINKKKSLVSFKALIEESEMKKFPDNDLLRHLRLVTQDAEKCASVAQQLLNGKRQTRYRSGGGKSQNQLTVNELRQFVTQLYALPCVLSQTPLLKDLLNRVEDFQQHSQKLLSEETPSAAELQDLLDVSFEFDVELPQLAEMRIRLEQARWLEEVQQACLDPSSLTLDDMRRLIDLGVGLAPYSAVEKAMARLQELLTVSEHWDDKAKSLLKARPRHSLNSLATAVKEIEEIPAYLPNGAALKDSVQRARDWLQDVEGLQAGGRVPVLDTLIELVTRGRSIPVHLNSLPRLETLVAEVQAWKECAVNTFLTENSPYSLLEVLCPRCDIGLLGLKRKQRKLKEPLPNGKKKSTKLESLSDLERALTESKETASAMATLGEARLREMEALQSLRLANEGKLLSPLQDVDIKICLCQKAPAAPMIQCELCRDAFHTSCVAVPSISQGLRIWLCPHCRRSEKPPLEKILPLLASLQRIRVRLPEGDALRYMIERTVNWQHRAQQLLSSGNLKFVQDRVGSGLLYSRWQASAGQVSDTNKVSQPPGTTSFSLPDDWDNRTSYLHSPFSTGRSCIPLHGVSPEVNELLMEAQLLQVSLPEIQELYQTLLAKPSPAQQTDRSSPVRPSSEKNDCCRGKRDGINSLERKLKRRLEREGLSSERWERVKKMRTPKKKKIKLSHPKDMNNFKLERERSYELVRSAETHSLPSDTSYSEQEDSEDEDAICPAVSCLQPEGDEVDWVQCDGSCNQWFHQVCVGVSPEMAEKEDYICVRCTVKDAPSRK

As to `COc1cc(C(=O)OC(COCCC(C)C)CN2CCOCC2)cc(OC)c1OC` (configuration not stated), the molecule was classed as inactive in [1], in test [4] and in test [5]. In addition, the Potency entry in test [2], in test [3] and in [6] was “inactive” each time.

Turning to `Cc1cccc(N(C)C(=S)Oc2ccc3c(c2)CCC3)c1`, the outcome in [1] was inactive. The Potency result in test [2], in test [3] and in test [6] was “inactive” throughout.

Turning to `NC(N)=NCCCCN=C(N)N`, the molecule was classed as inactive in test [7], in [8], in test [9], in test [5] and in [10].

`CC(=O)Nc1ccn(C2COC(COC(=O)c3ccccc3)O2)c(=O)n1` (configuration not stated): the outcome in test [1] and in [4] was inactive. Besides, the Potency entry in test [2], in [3] and in [6] was “inactive” each time.

`CC(=O)Oc1ccc(C2(c3ccc(OC(C)=O)cc3)Oc3ccccc3NC2=O)cc1`: the result in test [1] and in [5] was inactive. The Potency result in [3] and in test [6] was “inactive” in each case.

`O=C(Nc1ccc(S(=O)(=O)N2CCOCC2)cc1)c1cc(Cl)ccc1NS(=O)(=O)c1ccc(Cl)s1`: the Potency is 1.75 µM (active) in test [11], 10 µM (active) in test [13] and 11.2 µM (active) in test [3]. For the same molecule, the Potency result in test [12], in test [2], in test [16] and in [17] was “inactive” each time. For the same molecule, the molecule was classed as inactive in [14] and in [15].

As to `Cn1cnc2c(NCc3ccccc3)nc(NCCO)nc21`, the result in test [7], in [8], in test [9], in test [5] and in test [10] was inactive.

As to `O=C1NC(=O)/C(=C/c2ccc3c(c2)OC(F)(F)O3)S1`, the Potency is 7.84 µM (active) in test [11], 7.94 µM (active) in test [12], 5.01 µM (active) in test [13] and 11.7 µM (active) in test [18]. Moreover, the molecule was called inactive in test [7], in test [15], in test [8], in test [9] and in test [5]. In addition, the Potency entry in test [16] and in [6] was “inactive” each time.

In the case of `CN1CCC(N(Cc2cccs2)c2ccccc2)CC1`, the call in test [1] and in test [4] was inactive. For the same molecule, the Potency result in test [2], in test [3], in test [17] and in [19] was “inactive” throughout.

Turning to `CC(C(O)c1ccccc1)N(C)CCOC(c1ccccc1)c1ccccc1` (configuration not stated), in [1], the molecule was called inactive. The Potency result in [3] and in test [6] was “inactive” in each case.

As for `O=C1OC2(c3ccccc31)c1cc(I)c(O)c(I)c1Oc1c2cc(I)c(O)c1I`, the Potency in test [11] was 17.8 µM (active). In addition, the activity change, negative = inhibition in [18] is 6.31% [at 1.74 µM]. Besides, in test [5], the call was inactive. The Potency entry in test [6] is “inactive”.

As to `CN(C)[C@@H]1C(=O)C(C(N)=O)=C(O)[C@@]2(O)C(=O)C3=C(O)c4c(O)cccc4C[C@H]3C[C@@H]12`, the Potency in test [12] was 126 µM (active). The Potency entry in test [2], in [3] and in test [6] was “inactive” throughout. Moreover, the result in test [4] was inactive.

With `OC1(c2ccc(Cl)c(C(F)(F)F)c2)CCN(CCCC(c2ccc(F)cc2)c2ccc(F)cc2)CC1`, the molecule was classed as inactive in [1], in test [4] and in [5]. Also, the Potency result in [3] and in [6] was “inactive” in each case.

(Values after PubChem BioAssay (NCATS).)
